Bioassay records from PubChem.
Compounds with a hit are over-represented: about 3.5% of the library has one in this group of screens.
TEAD-YAP inh = TEAD-YAP interaction inhibition; HEK-TIYL cells, TEAD-Gal4/YAP UAS-luciferase luminescence; inhibition, % at 9.12 µM; 640,000 tested, 1.4% active; in the data active = inhibition above about 32%;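 note: 0% = median of test compound wells and 100% = reference inhibitor wells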
FBW7 act = human FBW7 E3 ligase activation, primary screen; Q969H0; AlphaScreen FBW7–phospho-cyclin E peptide binding, activator screen; normalized activity (activation), % at 26.1 µM; 650,000 tested, 0.13% active; AID 1259310; in the data active = normalized activity above about 1.9%;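 note: purified mutant Fbw7 with reduced substrate affinity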
GPR151 ag = activators of human GPR151; PathHunter beta-arrestin GPR151 cells, luminescence; activation, % at 11.2 µM; 650,000 tested, 1% active; AID 1508602; in the data active = activation above about 4.9%;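 note: 0% = median of compound wells and 100% = cells with positive control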
Target sequence (Q8TDV0 whole entry, looked up): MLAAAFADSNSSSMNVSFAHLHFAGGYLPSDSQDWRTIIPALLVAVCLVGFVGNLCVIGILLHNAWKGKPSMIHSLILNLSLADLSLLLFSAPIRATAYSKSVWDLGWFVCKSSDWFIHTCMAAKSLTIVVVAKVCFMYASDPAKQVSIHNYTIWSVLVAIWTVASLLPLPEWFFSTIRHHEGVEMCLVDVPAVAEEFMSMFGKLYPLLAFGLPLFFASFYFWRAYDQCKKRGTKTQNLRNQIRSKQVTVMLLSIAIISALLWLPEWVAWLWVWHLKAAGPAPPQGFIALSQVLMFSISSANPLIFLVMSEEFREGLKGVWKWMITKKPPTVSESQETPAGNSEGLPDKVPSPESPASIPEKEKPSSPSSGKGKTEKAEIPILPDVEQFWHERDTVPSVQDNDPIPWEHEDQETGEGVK
MITF primary = blocks human microphthalmia-associated transcription factor; AlphaScreen MITF homodimerization, bead proximity signal; 650,000 tested, 0.91% active; AID 1259374; O75030; inhibition, % at 2.6 µM; in the data active = inhibition above about 50%;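 note: 0% = vehicle wells with protein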
* hit, by the source's call.

SMILES	TEAD-YAP inh	FBW7 act	GPR151 ag	MITF primary
CC(=O)C/C(=N/NC(N)=S)C(F)(F)F	55*	0	0	-5
COC(=O)c1ccc(N/C=C2/CCc3ccccc3C2=O)cc1	68*	0	-6	23
CCC(=O)Nc1nnc(SCc2cccc(Cl)c2)s1	-2	0	0	0
CCCCOc1ccc(CO)cc1OC	-5	2.1*	1	1
CCN(CC)S(=O)(=O)c1cc(C(=O)OCC(=O)c2ccccc2)c(Cl)cc1Cl	3	0	0	3
CC(=O)c1ccc2c(c1)C1C=CCC1C(c1ccccc1F)N2 (stereo unspecified)	-5	0	2	11
CCOC(=O)C1(NC(=S)N2CCOCC2)Sc2cc(C)ccc2NC1=O (stereo unspecified)	52*	0	1	-2
O=c1[nH]c2nonc2nc1Nc1ccccc1F	73*	0	-2	6
O=[N+]([O-])c1ccc(Oc2ccc(S(=O)(=O)Nc3ccc4c(c3)OCCO4)cc2)cc1	43*	0	1	-16
NC(=O)c1cnc(-c2ccc(N3CCOCC3)nc2)s1	63*	0	-8	6
O=C(Nc1cccc(O)c1)c1ccccc1	48*	0	1	3
CCOC(=O)c1ccc(Nc2c(N)c(=O)oc3ccccc23)cc1	52*	0	0	3
O=c1[nH]c(O)c(C=NC(CO)(CO)CO)c(=O)[nH]1	-11	0	-1	8
O=C(Nc1ccccc1C(=O)N/N=C/c1ccncc1)c1ccccc1	41*	0	-2	-3
Oc1ccc(CCNc2nc(NC3CCC(O)CC3)nc3c2ncn3-c2ccsc2)cc1 (stereo unspecified)	48*	0	-2	-4
O=C(O)c1cc([N+](=O)[O-])ccc1Sc1nnnn1-c1ccccc1	-2	0	1	-3
Cc1ccc2nc(-c3cccc(N)c3)[nH]c2c1	60*	0	-8	0
CCc1ccc(OCCn2ccnc2)cc1	-2	0	0	31
COCCNC(=O)/C(C#N)=C/c1ccc(-c2cc(Cl)ccc2Cl)o1	-2	0	-1	-6
O=C1NC(c2ccncc2)Nc2ccccc21 (stereo unspecified)	8	0	1	5
CCOc1cc([N+](=O)[O-])c2[nH]c(C(=O)O)c(C)c2c1	45*	0	-1	-9
COc1ccccc1CNC(=O)c1ncoc1-c1ccccc1C(F)(F)F	-3	0	-1	-2
CCOC(=O)c1c(C)oc2c(Cl)cc(NS(=O)(=O)c3ccc(OCC)cc3)cc12	56*	0	1	0
COc1cc(C(=O)N2CCN(c3cccc(Cl)c3)CC2)cc(OC)c1OC	52*	0	1	3
CCN(CC)c1ccc(/C=N/N=C(N)N)c(O)c1	50*	0	3	13
SMILES	TEAD-YAP inh	FBW7 act	GPR151 ag	MITF primary
CCOC(=O)CN1c2ccccc2NC1C(C#N)c1ccc(OC)cc1 (stereo unspecified)	36*	0	-2	0
Cc1cnc(NC(=O)c2ccc(Cn3ccnc3)cc2)s1	61*	0	-1	0
CN1CCC(N(C(=O)COCC(=O)O)C2CC2)CC1	1	0	0	5
CCN1C(=O)/C(=C/c2nc3ccccc3c(=O)n2C)c2ccccc21	-7	0	0	14
CCOC(=O)[C@@H]1Nc2ccc(C(=O)O)cc2[C@@H]2C=CC[C@H]12	0	-1	-1	74*
CCCNc1nc(NCCCN2CCCC2=O)nc2c1ncn2-c1ccccc1	42*	0	-2	3
CC1CCN(c2ncnc3c2cnn3-c2ccc(Cl)cc2)CC1	20	0	1	4
O=C(Nc1ccc(F)cc1)c1cc([N+](=O)[O-])ccc1Cl	33*	1	-2	21
CSCCC(N=C1NS(=O)(=O)c2ccccc21)C(=O)O (stereo unspecified)	0	0	0	4
CCCOc1ccc(S(=O)(=O)Nc2ccc3c(c2)N(C(=O)CC)CCC3)cc1	58*	0	3	-3
COc1ccc(CN2CCN(Cc3ccccc3[N+](=O)[O-])CC2)c(OC)c1OC	4	0	-1	23
O=C(c1ccc(F)cc1Cl)N1CCC(Oc2nc3c(F)cccc3s2)CC1	12	1	0	24
N#CCSc1ccc2nnc(-c3ccccn3)n2n1	-8	3.8*	0	7
O=C1CCC(N2CC3CCC2C3)CCN1Cc1ccc(F)c(F)c1 (stereo unspecified)	2	1	1	14
